Assay results as given in PubChem BioAssay AID2549 (National Center for Advancing Translational Sciences (NCATS), 2010).
Values joined by “and” are separate entries in the source; they are usually repeats but may differ in a detail not shown here. Identical values can stand only once. Out of some 240,000 compounds screened, about 1,300 (0.54%) were called active. Not shown: some 1% with an inconclusive outcome. Calls come from the whole dose curve; as a rule, active = well fitted inhibition curve with a large enough effect; inconclusive = small, poorly fitted or top-dose-only effect; inactive = flat fitted curve, though single readings scatter. This excerpt belongs to a sample that is enriched for actives. Where a SMILES comes first, the peptide text is derived from it. Bridges are numbered along the chain shown (N, C = ends).

Biological target: ATP-dependent DNA helicase Q1 (Homo sapiens) (UniProt P46063)
Assay: qHTS Assay for Inhibitors of RecQ-Like Dna Helicase 1 (RECQ1); note: nearly all actives have a fitted effect of over 30% in size;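 for activity, negative = inhibition: plate controls were vehicle for no effect and no enzyme for full effect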
Settings: RECQ1 DNA unwinding, red fluorescence kinetic read; series mostly up to 57.3 µM; activity, negative = inhibition: at the top concentration
Method in brief: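 RECQ1T1 50 nM; forked duplex (20 bp + 30-nt ss tails) 200 nM, ATP 2 mM final; pH 8.0, 2 mM MgCl2, 2.5 ug/ml poly(dI-dC); 15 min compound preincubation; discontinuous kinetic read over 2 h at RT.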
Potency is the fitted concentration of half-maximal effect.

Sequence of ATP-dependent DNA helicase Q1 (Homo sapiens) (P46063 whole entry, looked up): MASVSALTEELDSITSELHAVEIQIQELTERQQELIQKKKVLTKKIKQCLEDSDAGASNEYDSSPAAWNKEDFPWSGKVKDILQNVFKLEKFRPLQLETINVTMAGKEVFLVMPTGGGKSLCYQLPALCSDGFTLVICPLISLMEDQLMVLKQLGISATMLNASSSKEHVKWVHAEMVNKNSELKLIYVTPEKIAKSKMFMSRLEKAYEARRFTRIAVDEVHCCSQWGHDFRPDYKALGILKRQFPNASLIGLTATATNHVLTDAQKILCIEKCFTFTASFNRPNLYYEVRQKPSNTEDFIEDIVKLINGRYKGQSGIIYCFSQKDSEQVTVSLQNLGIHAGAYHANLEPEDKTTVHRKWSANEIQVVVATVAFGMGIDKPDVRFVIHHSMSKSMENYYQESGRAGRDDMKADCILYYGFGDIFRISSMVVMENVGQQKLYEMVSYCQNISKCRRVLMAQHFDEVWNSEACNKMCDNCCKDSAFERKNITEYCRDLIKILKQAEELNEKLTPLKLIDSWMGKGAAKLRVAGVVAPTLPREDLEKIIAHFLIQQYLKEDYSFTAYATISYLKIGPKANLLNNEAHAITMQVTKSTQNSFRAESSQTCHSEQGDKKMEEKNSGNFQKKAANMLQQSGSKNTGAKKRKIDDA

outcome, inactive:
Cc1nc2ccc(C(=O)N3CCN(c4ccccc4)CC3)cc2s1
CNC(=O)[C@]1(C(F)(F)F)C[C@H](CCc2ccccc2)CCCO1
NCCC(=O)c1ccccc1N
Cc1ccc(SCC(CC(C)C)N2CCN(CCc3ccccc3)CCC2=O)cc1 (stereo not drawn)
CC(=O)Nc1ccc(S(=O)(=O)N2N=NC3C2C2CC4C3(CN(C(=O)OC(C)(C)C)S4(=O)=O)O2)cc1 (stereo not drawn)
Cc1cc(=O)[nH]c(=S)[nH]1
CC(=O)OCC(NC(=O)C(Cc1ccccc1)NC(=O)OC(C)(C)C)C1OC(n2ccc(=O)[nH]c2=O)C(OC(C)=O)C1OC(C)=O (stereo not drawn)
CN1[C@H]2CC(OC(=O)[C@@H](CO)c3ccccc3)C[C@H]1[C@H]1O[C@H]12 (stereo partly drawn)
COc1ccc(-c2ccc(OC)c(C3C4C=CCC(C)C4C(=O)N3Cc3ccccc3)c2)cc1C (stereo not drawn)
COc1ccc(Br)cc1C1C2C=CCC(C)C2C(=O)N1Cc1ccccc1 (stereo not drawn)

activity, negative = inhibition, inactive:
Cc1c(-c2cccc(Cl)c2)nc2ccccc2c1C(=O)OCC(=O)N(C)C1CCS(=O)(=O)C1 (stereo not drawn) -13%
CC(=O)OC1C([N+]2(C)CCCCC2)C[C@H]2C3CC[C@H]4C[C@H](OC(C)=O)C([N+]5(C)CCCCC5)CC4(C)C3CCC12C (stereo partly drawn) 44.6%
Cc1cc2nc3c(=O)n(Cc4ccccc4)c(=O)[nH]c3nc2cc1N -6.41%
CCOc1ccc(/C=C2\SC(=S)N(NC(=O)c3ccncc3)C2=O)cc1OC -4.45%
COc1ccc(C2=Nn3c(nnc3-c3ccccc3O)SC2)cc1 -2.95%
C=C1CCN(Cc2ccc(OC)cc2)S(=O)(=O)c2ccccc21 -11.7%
Cc1cccc(-c2cc(=O)c3cc(C)ccc3o2)c1 -3.41%
CCOC(=O)COc1cc(O)c2c(=O)cc(-c3ccccc3)oc2c1 -4.89%
O=c1cc(-c2ccc(O)cc2)oc2c(-c3cc(-c4cc(=O)c5c(O)cc(O)cc5o4)ccc3O)c(O)ccc12 -15.9%
C=C1/C(=C\C=C2\CCCC3(C)C2CCC3C(C)/C=C/C(O)C2CC2)CC(O)CC1O (stereo not drawn) -13%
CCCCc1nn(-c2ccccc2C(F)(F)F)c(=O)n1Cc1ccc(-c2ccccc2S(=O)(=O)NC(=O)c2sccc2C)cc1 -28.1%
COC(=O)c1ccc(C(NC(=O)OCc2ccccc2)/C(F)=C/[C@@H](C)C(=O)O)cc1 (stereo partly drawn) 12.5%
O=C1N/C(=C/c2cccn2-c2ccccc2)C(=O)N1c1cccc(Cl)c1 -3.29%
COc1ccccc1NC(=S)N1CCN(C(c2ccccc2)c2ccccc2)CC1 -5.7%
O=C1c2cccnc2C(=O)N1Cc1cccs1 -1.48%
O=C(N/N=C/c1c(Cl)[nH]c2ccccc12)c1sc2ccccc2c1Cl -7.76%
Oc1ccc(N=Cc2c(O)ccc3ccccc23)cc1 -11.2%
C[C@@H](O)[C@@H]1NC(=O)[C@H](CCCCN)NC(=O)[C@H](Cc2c[nH]c3ccccc23)NC(=O)[C@H](Cc2ccccc2)NC(=O)[C@H](Cc2ccccc2)NC(=O)[C@H](CC(N)=O)NC(=O)[C@H](CCCCN)NC(=O)[C@@H](NC(=O)[C@@H]2CCCN2)CSSC[C@@H](C(=O)N[C@@H](CCCCN)C(=O)O)NC(=O)[C@H](CO)NC(=O)[C@H](CO)NC(=O)[C@H](Cc2ccccc2)NC1=O (H-PCKNFFWKTFSSCK-OH; disulfide 2-13) -3.25%
CCCN1CCC(=O)N(C(CSc2ccc(OC)cc2)Cc2ccccc2)CC1 (stereo not drawn) -7.69%
Cn1cccc1/C=C1\SC(=O)N(CC(=O)Nc2ccc(F)cc2)C1=O -20.3%
NC(=O)COC(=O)/C=C/c1ccc2ccccc2n1 -3.52%
O=C(CCCN1C(=O)/C(=C/c2ccco2)SC1=S)Nc1ccccc1 -20%
c1ccc(CN2CCC(N=C3NN=C(c4ccc5c(c4)OCCO5)CS3)CC2)cc1 -3.29%
CCOC(=O)Cn1c(=O)sc2cccc(Cl)c21 5.27%
CC12CCC(C(=O)N(c3cccc(Cl)c3)C1=O)C2(C)C (stereo not drawn) 3.9%
CCOC(=O)c1ccc[n+](CC(=O)Nc2ccccc2OC(F)F)c1 -1.34%

Potency, inactive:
COc1ccc(CCCOC(Cn2ccnc2)c2ccc(OC)cc2)cc1 (stereo not drawn)
OCCC(O)CO (stereo not drawn)

Potency, active:
N#Cc1ccccc1CN1C(=O)S/C(=C/c2cccn2-c2cccc(C(=O)O)c2)C1=O 28.2 µM
C/C(=N\NC(=S)NCc1ccccc1)c1ccc(Cl)cc1 31.6 µM
C=CCn1c(=S)[nH]c2scc(-c3ccco3)c2c1=O 31.6 µM
COc1c(O)cc2oc(-c3ccc(O)c(O)c3)cc(=O)c2c1O 11.2 µM and 8.91 µM
Cc1ccc(C)n1C(Cc1ccccc1)C(=O)O (stereo not drawn) 12.6 µM
O=C(N/N=C/C=C/c1ccco1)c1cccs1 35.5 µM
Oc1cc(O)c2c(c1)OC(c1ccc(O)c(O)c1)C(O)C2 (stereo not drawn) 14.1 µM
O=C(NCc1ccccc1)C1=C[C@@H](C2CCCCC2)C[C@@H](OCc2ccc(CO)cc2)O1 15.8 µM
COc1cc(C(=O)NCc2nnc(SCC(=O)Nc3nc4ccc(C)cc4s3)o2)cc(OC)c1OC 39.8 µM
O=C1OCCN1C(=O)[C@H]1[C@H](c2ccc(Cl)cc2)C(c2cccc(Cl)c2)=NN1c1ccc(Br)cc1 25.1 µM
